# In PubChem BioAssay:
# Values joined by “and” are separate entries in the source; they are usually repeats but may differ in a detail not shown here. Equal entries are not always repeated.
# Assay: EMT-state selective cytotoxicity in co-culture – imaging, PC-3E GFP, TEM4-18 mCherry, primary screen (AID 1345086);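 also: cells exposed to compound for 72 h before imaging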
# Details: PC-3E GFP / TEM4-18 mCherry co-culture, imaging cell counts; measured here: mesenchymal TEM4-18 mCherry cell survival; at 1 µM
row,Structure (SMILES),normalised cell number
1,CC1(C)C2CC[C@]3(C)C(C(=O)C=C4[C@@H]5C[C@@](C)(C(=O)O)CC[C@]5(C)CC[C@]43C)[C@@]2(C)CC[C@@H]1O (some centres not stated),0.89
2,COc1ccc([C@@H]2CC(=O)c3c(O)cc(O[C@@H]4O[C@H](CO[C@H]5O[C@@H](C)[C@H](O)[C@@H](O)[C@H]5O)[C@@H](O)[C@H](O)[C@H]4O)cc3O2)cc1O,0.81
3,CN[C@@H]1[C@@H](O)[C@@H](O[C@@H]2[C@@H](O)[C@H](O[C@H]3O[C@H]([C@@H](C)NC)CC[C@H]3N)[C@@H](N)C[C@H]2N)OC[C@]1(C)O,1.13
4,CC(=O)[C@@]1(O)CCC2C3C=C(Cl)C4=CC(=O)[C@@H]5CC5[C@]4(C)C3CC[C@@]21C (some centres not stated),0.88
5,CC(C)(C)NC[C@@H](O)COc1nsnc1N1CCOCC1,1.05
6,CC(C)CC(NC(=O)CCN)C(=O)O (configuration not stated),1.31
7,CC[C@H](C)C(=O)O[C@H]1CCC=C2C=C[C@H](C)C(CCC3C[C@@H](O)CC(=O)O3)[C@H]21 (some centres not stated),0.89
8,NC[C@H]1O[C@H](O[C@H]2C(O[C@@H]3O[C@H](CO)[C@@H](O)[C@H]3O)[C@@H](O)[C@H](N)C[C@@H]2N)[C@H](N)[C@@H](O)[C@@H]1O (some centres not stated),1.1
9,CC1=C2C(=CO[C@H](C)[C@H]2C)C(=O)C(C(=O)O)=C1O,0.99 and 1.03 and 0.95
10,CC(=O)Oc1ccc2c(c1)CCC1C2CC[C@@]2(C)C1CC[C@@H]2OC(C)=O (some centres not stated),1.12
11,C1CCN2C[C@H]3C[C@H](CN4CCCC[C@@H]34)[C@H]2C1,1.19
12,CC(CCC(=O)O)[C@H]1CCC2C3CC[C@@H]4C[C@H](O)CC[C@]4(C)C3CC[C@@]21C (some centres not stated),0.89
13,C[C@@H]1CC[C@@]2(OC1)OC1CC3C4CC=C5C[C@@H](O)CC[C@]5(C)C4CC[C@]3(C)C1[C@@H]2C (some centres not stated),1.16
14,CC1CCC2(OC1)OC1CC3C4CC[C@H]5C[C@@H](O)CC[C@]5(C)C4CC(=O)[C@]3(C)C1C2C (some centres not stated),1.27
15,CC(=O)Oc1ccc2c(c1)CCC1C2CC[C@]2(C)C(=O)CCC12 (some centres not stated),1.03
16,CCCC(=O)Nc1ncnc2c1ncn2C1O[C@@H]2COP(=O)(O)O[C@H]2[C@H]1OC(=O)CCC (some centres not stated),0.88
17,CC(=O)O[C@@H]1CC2C(C)(C)C(=O)C=C[C@]2(C)C2CC[C@@]3(C)[C@H](c4ccoc4)OC(=O)[C@H]4O[C@]43[C@@]21C (some centres not stated),0.99
18,CC(=O)N[C@@H]1[C@@H](C(O)[C@H](O)CO)O[C@](O)(C(=O)O)C[C@@H]1O (some centres not stated),1.12
19,CCCCC(=O)O[C@]1(C(=O)CO)[C@@H](C)CC2C3CCC4=CC(=O)C=C[C@]4(C)[C@@]3(F)C(O)C[C@@]21C (some centres not stated),1.14
20,CC(C)Oc1ccc2c(=O)cc(-c3ccccc3)oc2c1,0.99
21,NC[C@@H]1O[C@H](O[C@@H]2[C@@H](CO)OC(O[C@@H]3[C@@H](O)[C@H](N)C[C@H](N)[C@H]3O[C@H]3O[C@H](CO)[C@@H](O)[C@H](O)[C@H]3N)[C@@H]2O)[C@H](N)[C@@H](O)[C@@H]1O (some centres not stated),1.13
22,COc1ccc(-c2cc(=O)c3c(O)cc(O[C@@H]4O[C@H](CO[C@H]5O[C@H](C)[C@@H](O)[C@H](O)[C@@H]5O)[C@@H](O)[C@H](O)[C@H]4O)cc3o2)cc1O,0.98
23,C[N+]1(C)C2CC(OC(=O)[C@@H](CO)c3ccccc3)CC1C1OC12 (some centres not stated),1.19
24,CC(=O)N1CCCC1C(=O)O (configuration not stated),1.03
25,COC1=CC(C)[C@@H]2C[C@H]3OC(=O)C[C@H]4C(C)=C(OC)C(=O)C([C@@]34C)[C@@]2(C)C1=O (some centres not stated),1.03
26,NC(Cc1ccc(F)cc1)C(=O)O (configuration not stated),0.84
27,COC(=O)C(N)CS (configuration not stated),1.11
